Most compounds without a hit are left out; they make up all but 32% or so of the library.
PostGolgi yeast = phenotypic screen on post-Golgi transport, primary screen | post-Golgi transport phenotypic cell assay | 98,000 tested, 0.9% active | inhibition, % at 10 µM;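 note: yeast cells grown in 1536-well plates; yeast grown about 18 h at 30C before absorbance read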
CYP2C9 inh = blockers of cytochrome P450 2C9 activity – biochemical, luminescence, ADME assay, primary screen. CYP2C9 Supersomes, luciferin-H conversion. AID 777, 2007. inhibition, % at 5 µM. 96,000 tested, 20% active;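 active = blocking of liver enzyme CYP2C9 beyond about 50% at 5 µM, limit read from the data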
Target sequence (P11712 whole entry, looked up): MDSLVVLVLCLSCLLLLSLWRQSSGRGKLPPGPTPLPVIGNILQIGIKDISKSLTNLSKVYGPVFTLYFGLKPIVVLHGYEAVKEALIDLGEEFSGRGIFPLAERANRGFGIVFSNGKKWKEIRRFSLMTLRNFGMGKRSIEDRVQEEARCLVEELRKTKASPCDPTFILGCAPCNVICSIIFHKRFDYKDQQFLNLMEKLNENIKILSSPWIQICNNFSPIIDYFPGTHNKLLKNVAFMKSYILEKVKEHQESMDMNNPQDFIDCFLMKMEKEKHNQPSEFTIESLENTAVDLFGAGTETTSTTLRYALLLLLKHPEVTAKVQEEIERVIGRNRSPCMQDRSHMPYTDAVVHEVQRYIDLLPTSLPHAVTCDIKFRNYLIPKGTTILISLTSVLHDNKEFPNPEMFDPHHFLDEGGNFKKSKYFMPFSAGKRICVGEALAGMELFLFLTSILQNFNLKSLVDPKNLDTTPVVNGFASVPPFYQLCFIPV
CYP2C19 inhib = blockers of cytochrome P450 2C19 activity – biochemical, luminescence, ADME assay, primary screen | CYP2C19 Supersomes, luciferin-H EGE luminescence, 30 min | inhibition, % at 5 µM | 96,000 tested, 21% active | P33261 | AID 778, 2007;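 active = CYP2C19 inhibition above a set limit at 5 µM in the primary screen, cut at about 50% in these data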
CYP2C19 activ = human CYP2C19 activators, primary screen, biochemical, luminescence; Cytochrome P450 2C19 (Homo sapiens), P33261; recombinant CYP2C19, luciferin-H EGE luminescence; hits give high values; 0 = fully inhibited enzyme, 1 = untreated enzyme; activation factor at 5 µM; 96,000 tested, under 10 active;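 active = activation factor of at least 2 at 5 µM in the primary screen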
PostGolgi ctrl = growth inhibition of yeast control strain, primary screen, counter-screen for post-Golgi transport modulator project. efflux-deficient yeast background strain, growth absorbance A615, 16 h. inhibition, % at 10 µM. 98,000 tested, 5% active. AID 738, 2007
CYP2C9 act = human CYP2C9 activators, primary screen, biochemical, luminescence; Cytochrome P450 2C9 (Homo sapiens), P11712; recombinant CYP2C9, luciferin-H conversion; hits give high values; factor 1 = untreated enzyme, 0 = blocked; activation factor at 5 µM; 96,000 tested, 1.4% active; AID 1024, 2008;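 active = activation factor of 2 or more for CYP2C9 at a 5 µM dose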
Hits are given with their value; n = inactive; x = no result shown. Cut-off read from the data, not from the text of the source, unless noted: active = inhibition above about 30%; inactive = the rest.

SMILES	PostGolgi yeast	CYP2C9 inh	CYP2C19 inhib	CYP2C19 activ	PostGolgi ctrl	CYP2C9 act
Cc1ccc(S(=O)(=O)N/N=C/c2ccc(OS(=O)(=O)c3ccc(C)c([N+](=O)[O-])c3)cc2)cc1	n	91.0	n	n	n	n
COc1cc(C2C(C(=O)c3cccs3)=C(O)C(=O)N2Cc2ccco2)cc(OC)c1OC (configuration not stated)	n	n	n	n	n	n
CCOC(=O)C1CCN(CC(=O)Nc2c(C(=O)OC)[nH]c3cccc(C)c23)CC1	n	n	n	n	n	n
CC(=O)Nc1cccc(NC(=O)CSc2nnc(Cc3cccn3C)n2-c2ccc(C)cc2)c1	n	n	n	n	n	n
CN(C)C(=O)CSCc1c(Cl)cccc1Cl	n	n	n	n	n	n
COc1ccccc1NC(=O)CSc1nnc(C)n1CCc1ccccc1	n	53	n	n	n	n
O=C(CN1CCCC1)Nc1ccc(Oc2ccc(NC(=O)CN3CCCC3)cc2)cc1	n	n	n	n	n	n
COc1ccc2cc3cc(C(=O)Nc4ccc5c(c4)OCO5)oc3nc2c1	n	n	n	n	n	n
CCn1c(CC(=O)Nc2cccc(OC)c2)nnc1SCC(=O)N1CCN(c2ccccc2)CC1	n	59	n	n	n	n
CCOC(=O)c1c(C)[nH]c(N=Nc2ccccc2C)c1C	n	95.3	83.4	n	n	n
O=C(c1ccc(Cl)cc1Cl)N1CCC(c2nc3c(nnn3Cc3ccco3)c(=O)[nH]2)CC1	30.2	59.2	n	n	n	n
CC1=CC(C#N)(C#N)C(C#N)(C#N)C(c2ccccc2)N1 (configuration not stated)	n	90	n	n	n	n
C/C(Cn1nnc([N+](=O)[O-])n1)=N\NC(=O)c1ccccc1	n	n	n	n	n	n
Cc1ccc(C)c(Cn2cnc3c(cnn3C(C)(C)C)c2=O)c1	n	n	96.8	n	n	n
COc1ccc(CN(C(=O)Cn2nnc3ccccc32)C(C(=O)NC(C)(C)C)c2ccco2)cc1 (configuration not stated)	n	n	n	n	n	n
CC(Sc1ccc2c(c1)OCCO2)C(=O)Nc1ncc(Cl)cc1Cl (configuration not stated)	n	n	69.6	n	n	n
COc1ccc(NC(=O)CC2CCCCC2)cc1OC	n	n	94	n	n	n
CCN(CC)S(=O)(=O)c1cccc(-c2nnc(SCC(=O)NCCC3=CCCCC3)n2N)c1	n	n	n	n	n	n
C=CCN1C(=O)CSc2ccc(C(=O)NCc3ccco3)cc21	n	n	n	n	n	n
O=C(Cc1cccs1)N(Cc1ccco1)C1(C(=O)NC2CCCC2)CCCCC1	n	60	n	n	n	n
COc1ccc(N2CCN(C(=O)C34CCC(C)(C(=O)C3)C4(C)C)CC2)cc1 (configuration not stated)	n	n	n	n	n	n
Cc1cc(N2CCN(c3ccccc3)CC2)nc(-c2ccccc2)n1	n	n	86	n	67	n
CCSc1nnc(-c2ccc(S(=O)(=O)NCc3cccs3)cc2)o1	n	70	n	n	n	n
O=C(Nc1ccc(Cl)cc1)C1CC=CCC1C(=O)OCC(F)(F)C(F)F (configuration not stated)	n	n	n	n	n	n
Cn1ccnc1SCC(=O)NC1CC1	n	n	n	n	n	n
SMILES	PostGolgi yeast	CYP2C9 inh	CYP2C19 inhib	CYP2C19 activ	PostGolgi ctrl	CYP2C9 act
O=CNc1ccc(S(=O)(=O)NCc2ccccc2)cc1	n	n	89.6	n	n	n
Cc1c(=O)n(OCc2ccccc2)c2ccccc2[n+]1[O-]	n	n	68.6	n	n	n
O=C(NC1CCCCC1)N1CCC(n2cnc3ccccc32)CC1	n	n	n	n	n	n
CCCn1c(N)c(C(=O)CSc2nnc(C3CC3)n2Cc2ccccc2)c(=O)[nH]c1=O	n	59	n	n	n	n
Cc1ccc(C(=O)c2cn[nH]c2-c2ccccc2O)cc1	n	n	89	n	n	n
CCOC(=O)c1cnc2ccc(Br)cc2c1NCCO	n	n	n	n	n	n
COC(=O)CSc1nnc(CNC(=O)c2ccccc2OC)n1-c1ccc(OC)cc1	n	n	n	n	n	n
CCOC(=O)/C=C1\SCC(=O)N1CC(=O)NC(C)C	n	n	n	n	n	n
Cc1ccc(NC(=O)NNC(=O)Cn2nc(-c3ccccc3)c(-c3ccccc3)c(C#N)c2=O)cc1	n	56.8	n	n	n	n
CCN(CC)CCCOc1ccc(C)cc1Br	n	n	n	n	n	n
Cc1ccc(OCCOCCn2ccnc2)c(Br)c1	n	87	99	n	n	n
COc1cccc(-c2ccc(-c3noc(-c4cccs4)n3)c(OC)n2)c1	n	n	n	n	n	n
Cc1cc(=O)[nH]c(N2CCN(Cc3ccccc3)CC2)n1	n	n	n	n	n	n
CN(C)c1nc(-c2ccccn2)nnc1-c1ccccc1	n	n	51	n	n	n
Cc1ccc(-c2nn(-c3ccccc3)cc2/C=N/NC(=O)c2ccc(Br)o2)cc1	n	52	n	n	n	n
COCCOC(=O)C1=C(C)NC(=O)NC1c1c(OC)ncnc1OC (configuration not stated)	n	n	n	n	n	n
C=CCSc1nnc(NC(=O)COc2ccc3ccccc3c2)s1	n	n	n	n	n	n
CC(C)CN(C(=O)COC(=O)C12CC3CC(CC(O)(C3)C1)C2)C1CCS(=O)(=O)C1 (configuration not stated)	n	n	n	n	n	n
COCCn1c(C)cc2c(c1=O)C(c1ccccc1F)C(C#N)=C(N)O2 (configuration not stated)	n	n	n	n	n	n
CC(C)CCSc1nc(N2CCOCC2)c2c(c1C#N)CC(C)(C)OC2	n	98.5	63.3	n	n	n
CCC(=O)n1nc(-c2cccnc2)nc1NCc1ccc(OC)cc1	n	61.4	72.9	n	n	n
CC(C)[C@H](NC(=O)OC(C)(C)C)C(=O)N/N=C/c1cccc2nccnc12	n	n	n	n	n	n
CCOC(=O)C1=C(C)Nc2ncnn2C1c1c[nH]c2ccccc12 (configuration not stated)	n	59	82	n	n	n
COc1ccccc1OCc1ccc(C(=O)N(C)C)o1	n	n	n	n	n	n
COc1ccc(-n2c(=O)c3ccccc3n(CC(=O)Nc3cc(C)on3)c2=O)cc1OC	n	n	n	n	n	n
COc1cccc(N2CCN(c3ncnc4c3[nH]c3ccccc34)CC2C)c1 (configuration not stated)	n	x	x	x	44	x
Cc1ccc(C)n1-c1sc2c(c1C#N)CCC(C)C2 (configuration not stated)	n	n	n	n	n	n

Bioassay records as filed in PubChem.
